{"source": "PubChem BioAssay (NCATS)", "note": "Activity calls are given as the source filed them. How the calls were made is not given here. Potency means the concentration at half of the fitted maximal effect."}
{"system": "HIV-1 nucleocapsid protein NCp7 (binding to TG oligonucleotide)", "experiment": "HIV Nucleocapsid (AID 346);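 further: potency is for inhibitors that block NC binding and lower polarization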", "conditions": "HIV-1 NC / fluorescein-TGTGTGTG probe, fluorescence polarization", "method_in_brief": "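Reagents dispensed (10 nM TG4xF, 100 nM HIV-1 NC), plates spun, compounds pin-transferred, then incubated 1 hr at room temperature before FP imaging. Buffer: Hepes pH 7.5, 250mM NaCl, 1uM ZnCl2, 100 uM TCEP, 5 mM 2-mercaptoethanol.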"}
{"smiles": "COCCn1c(=O)c(-c2ccc(OC)cc2)nc2cnc(N3CCOCC3)nc21", "Potency": "> 20 µM (inactive)"}
{"smiles": "Cc1nc2cnc(N3CCNCC3)nc2n(Cc2ccc(F)cc2)c1=O", "Potency": "> 4 µM (inactive)"}
{"smiles": "COCC(=O)N1CCC2(CC1)CCN(C(c1ccccc1)c1ccccc1)CC2", "Potency": "> 20 µM (inactive)"}
{"smiles": "COc1ccccc1CN1CCCC2(CCN(C(=O)c3c(C)noc3C)CC2)C1", "Potency": "> 20 µM (inactive)"}
{"smiles": "CN(C)c1ncc2nc(-c3ccc(Cl)cc3)c(=O)n(C3CC3)c2n1", "Potency": "> 20 µM (inactive)"}
{"smiles": "COc1ccc2[nH]cc(CCNc3nc(-c4c(C)noc4C)nc4ccccc34)c2c1", "Potency": "> 20 µM (inactive)"}
{"smiles": "O=C(c1ccco1)N1CCC2(CCN(Cc3ccccc3)CC2)CC1", "Potency": "> 20 µM (inactive)"}
{"smiles": "Cc1noc(C)c1C(=O)N1CCC2(CCCN(c3ccncc3)C2)CC1", "Potency": "> 20 µM (inactive)"}
{"smiles": "O=c1c(-c2ccc(Cl)cc2)nc2cnc(Nc3ccccc3)nc2n1C1CC1", "Potency": "> 20 µM (inactive)"}
{"smiles": "N#Cc1ccc(CN2CCCC3(CCN(C(=O)c4csnn4)CC3)C2)cc1", "Potency": "> 20 µM (inactive)"}
{"smiles": "COc1ccc2[nH]cc(CCNc3nc(-c4ccc(N(C)C)cc4)nc4ccccc34)c2c1", "Potency": "> 20 µM (inactive)"}
{"smiles": "FC(F)(F)c1ccccc1-c1ccc2ncnc(NC3CC3)c2c1", "Potency": "> 20 µM (inactive)"}
{"smiles": "Cc1noc(C)c1C(=O)N1CCC2(CCCN(C(c3ccccc3)c3ccccc3)C2)CC1", "Potency": "> 20 µM (inactive)"}
{"smiles": "CN(C)Cc1ccccc1-c1cncnc1Nc1ccncc1", "Potency": "> 20 µM (inactive)"}
{"smiles": "COCCNc1nc(-c2ccc(C(=O)N(C)C)cc2)nc2ccccc12", "Potency": "> 20 µM (inactive)"}
{"smiles": "Cc1nc2cnc(Oc3ccccc3)nc2n(C2CC2)c1=O", "Potency": "> 20 µM (inactive)"}
{"smiles": "Cn1c(=O)c(-c2ccccc2)nc2cnc(Oc3ccccc3)nc21", "Potency": "> 20 µM (inactive)"}
{"smiles": "COc1ccc(-n2c(=O)cnc3cnc(N(C)C)nc32)cc1", "Potency": "> 20 µM (inactive)"}
{"smiles": "COc1cccc(Cn2c(=O)c(-c3ccccc3)nc3cnc(N4CCN(C)CC4)nc32)c1", "Potency": "> 20 µM (inactive)"}
{"smiles": "N#Cc1cccc(NC(=O)N2CC3(CCN(C(=O)c4cccc(F)c4)CC3)C2)c1", "Potency": "> 20 µM (inactive)"}
{"smiles": "COc1cccc(-c2nc(NCCNC(C)=O)c3ccccc3n2)c1", "Potency": "> 20 µM (inactive)"}
{"smiles": "COc1ccccc1-c1ccc2ncnc(N3CCNCC3)c2c1", "Potency": "> 20 µM (inactive)"}
{"smiles": "CN(C)Cc1ccccc1-c1ccc2ncnc(N(C)C)c2c1", "Potency": "> 20 µM (inactive)"}
{"smiles": "CN1CCN(c2ncncc2-c2ccccc2C(F)(F)F)CC1", "Potency": "> 20 µM (inactive)"}
{"smiles": "COc1ncc2nc(-c3ccc(F)cc3)c(=O)n(CCC#N)c2n1", "Potency": "> 20 µM (inactive)"}
{"smiles": "Cn1cccc1C(=O)N1CCC2(CCCN(c3ccncc3)C2)CC1", "Potency": "> 20 µM (inactive)"}
{"smiles": "CN1CC[C@@]2(CCCN(C(=O)c3cc(C(F)(F)F)cc(C(F)(F)F)c3)C2)C1", "Potency": "> 20 µM (inactive)"}
{"smiles": "Cc1cnc(CNc2ncnc3ccc(-c4ccccc4CN(C)C)cc23)cn1", "Potency": "> 20 µM (inactive)"}
{"smiles": "Cc1cccc(CNc2cc(-c3ccccc3C)ncn2)c1", "Potency": "> 20 µM (inactive)"}
{"smiles": "COc1ccc(CNc2ncnc3ccc(-c4c(C)noc4C)cc23)c(OC)c1", "Potency": "> 20 µM (inactive)"}
{"smiles": "O=C(c1ccncc1)N1CCC2(CC1)CN(c1ccncc1)C2", "Potency": "> 20 µM (inactive)"}
{"smiles": "CCNc1ncc2nc(-c3cc(F)cc(F)c3)c(=O)n(C3CC3)c2n1", "Potency": "> 20 µM (inactive)"}
{"smiles": "CN1CCN(c2ncc3nc(-c4ccc(Cl)cc4)c(=O)n(Cc4cccs4)c3n2)CC1", "Potency": "> 20 µM (inactive)"}
{"smiles": "Cc1noc(C)c1C(=O)N1CCC2(CCCN(c3ncccn3)C2)CC1", "Potency": "> 20 µM (inactive)"}
{"smiles": "CN(C)C(=O)c1ccc(-c2ccc3ncnc(N4CCC(C(=O)O)CC4)c3c2)cc1", "Potency": "> 20 µM (inactive)"}
{"smiles": "COc1ccc(Oc2ncc3nc(C)c(=O)n(C4CC4)c3n2)cc1", "Potency": "> 20 µM (inactive)"}
{"smiles": "CN(C)c1ncc2nc(-c3cc(F)cc(F)c3)c(=O)n(C[C@H]3CCCO3)c2n1", "Potency": "> 20 µM (inactive)"}
{"smiles": "O=C(Nc1ccccc1)N1CC[C@@]2(CCCN(C(=O)c3ccco3)C2)C1", "Potency": "> 20 µM (inactive)"}
{"smiles": "CN1CCN(c2ccnc(-c3cccc(NS(C)(=O)=O)c3)n2)CC1", "Potency": "> 20 µM (inactive)"}
{"smiles": "CC(C)NC(=O)N1CC2(CCN(S(=O)(=O)c3ccccc3)CC2)C1", "Potency": "> 20 µM (inactive)"}
